Measured values: PubChem BioAssay (NCI)
About 79,000 compounds went through this panel and 15% of them were active in at least one assay; those are over-represented in the sample as a whole. Active and inactive are the calls of the source. Rule as the data show it: active = growth inhibition above about 70%; inactive = the rest.

Columns and labels:
[1] = NCI Yeast Anticancer Drug Screen. Data for the rad50 strain (AID 155);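 also: 0% = growth of vehicle-only cultures of the same strain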; conditions: S. cerevisiae rad50 strain growth inhibition; at 50.0 µM; hits give high values
Procedure, shortened: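 DNA repair mutant yeast, compound exposure, growth read-out; inhibition is taken relative to vehicle.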

[2] = NCI Yeast Anticancer Drug Screen. Data for the mec2-1 strain (AID 157); conditions: S. cerevisiae mec2-1 strain, at 50.0 µM, hits give high values
Procedure, shortened: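 Compounds were applied to mec2-1 yeast cells. Their growth was then compared with that of vehicle-treated cultures to give growth inhibition.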

[3] = NCI Yeast Anticancer Drug Screen. Data for the sgs1 mgt1 strain (AID 161);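 also: 0% = growth of cultures given vehicle only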; conditions: S. cerevisiae sgs1 mgt1 strain, at 50.0 µM, hits give high values
Procedure, shortened: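 Growth of a repair-deficient yeast mutant was monitored after compound treatment and expressed as inhibition relative to vehicle-treated cultures.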

[4] = NCI Yeast Anticancer Drug Screen. Data for the cln2 rad14 strain (AID 165);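 also: 0% = growth equal to vehicle treated cultures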; conditions: S. cerevisiae cln2 rad14 strain, at 50.0 µM, hits give high values
Procedure, shortened: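 Strain: cln2 rad14 yeast, altered in cell cycle control and DNA damage repair. Read-out: growth inhibition vs vehicle.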

[5] = NCI Yeast Anticancer Drug Screen. Data for the bub3 strain (AID 167); conditions: S. cerevisiae bub3 mutant strain, at 50.0 µM, hits give high values
Procedure, shortened: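 In this screen, a yeast mutant lacking normal mitotic checkpoint function is challenged with compound. Relative growth versus vehicle gives the inhibition value.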

[6] = NCI Yeast Anticancer Drug Screen. Data for the mlh1 rad18 strain (AID 175); conditions: S. cerevisiae mlh1 rad18 strain growth inhibition; at 50.0 µM; hits give high values
Procedure, shortened: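 A repair-deficient yeast strain is exposed to test compound, and growth is scored relative to vehicle-treated controls.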

Row | Structure (SMILES) | growth inhibition [1] | growth inhibition [2] | growth inhibition [3] | growth inhibition [4] | growth inhibition [5] | growth inhibition [6]
1 | CC(=O)OCC(=O)[C@@]1(O)CC[C@H]2[C@@H]3C[C@H](Cl)C4=CC(=O)C=C[C@]4(C)[C@H]3C(=O)C[C@@]21C | 15.4% (inactive) | 3% (inactive) | 47.5% (inactive) | 49.5% (inactive) | -7.75% (inactive) | 39.5% (inactive)
2 | COC(C(=O)CN(C)C)(c1ccccc1)c1ccccc1 | 4% (inactive) | -11.1% (inactive) | -1.85% (inactive) | 6.45% (inactive) | -26.8% (inactive) | 23.5% (inactive)
3 | Cc1ccccc1NC(=O)C(C)C | 28.8% (inactive) | -5.7% (inactive) | 4.35% (inactive) | 11.3% (inactive) | 15.2% (inactive) | 7.2% (inactive)
4 | CCOC(=O)N1CCN(Cc2cc(=O)n3ccc(C)cc3n2)CC1 | 21.8% (inactive) | 2.8% (inactive) | 3.7% (inactive) | 12.5% (inactive) | 17.4% (inactive) | 22.1% (inactive)
5 | O=C(Nc1ccc(Cl)cc1)OC(C(=O)c1ccccn1)c1ccccn1 (stereo not drawn) | 0.25% (inactive) | 13.7% (inactive) | -17.6% (inactive) | 5.75% (inactive) | 7.1% (inactive) | 8.5% (inactive)
6 | Nc1cc(=O)[nH]c(SC2OC(CO)C(O)C2O)n1 (stereo not drawn) | 29.1% (inactive) | -9.6% (inactive) | 9% (inactive) | -44.1% (inactive) | 0.1% (inactive) | 17.6% (inactive)
7 | COc1cc(NC=C2C(=O)OC(C)(C)OC2=O)c(OC)c(C)c1OC | 1.25% (inactive) | -27.1% (inactive) | -10.1% (inactive) | 0.5% (inactive) | -22.9% (inactive) | 4.15% (inactive)
8 | CCOC(=O)n1ccnc1 | -6.4% (inactive) | -5.45% (inactive) | 1.5% (inactive) | 8% (inactive) | 9.05% (inactive) | -2.95% (inactive)
9 | [N-]=[N+]=NC12CC3CC4C5CC(CC41)CC2[C@H]5C3 | 13.1% (inactive) | -5.35% (inactive) | -6.1% (inactive) | -0.55% (inactive) | -17.1% (inactive) | -14.4% (inactive)
10 | ONc1ncnc2[nH]cc(Br)c12 | 4% (inactive) | -6.8% (inactive) | -5.65% (inactive) | 2.6% (inactive) | -4.5% (inactive) | 9.7% (inactive)
11 | COc1cc(C(=O)O)ccc1OS(=O)(=O)O | -17.4% (inactive) | -62.5% (inactive) | -10.7% (inactive) | -21.6% (inactive) | -11% (inactive) | -31.3% (inactive)
12 | Cc1ccc(N2CCN(c3ccc([N+](=O)[O-])cc3)CC2)cc1Cl | -6.15% (inactive) | 7.15% (inactive) | 2.85% (inactive) | -12.4% (inactive) | 0.15% (inactive) | -28.3% (inactive)
13 | O=C(O)CC(c1ccccc1Cl)C(CC(=O)O)c1ccccc1Cl (stereo not drawn) | 5.55% (inactive) | -1.55% (inactive) | -2.55% (inactive) | 11.6% (inactive) | -1.05% (inactive) | 3.4% (inactive)
14 | CN(C)C1=c2c(=O)n(C)c(=O)n(C)c2=NC2C=CC=CN12 (stereo not drawn) | 10.8% (inactive) | 13.6% (inactive) | 17.4% (inactive) | 4.15% (inactive) | 15% (inactive) | 22.6% (inactive)
15 | OCCn1c2ccccc2c2ccccc21 | 20.2% (inactive) | -2.65% (inactive) | 18.6% (inactive) | -17.2% (inactive) | 14% (inactive) | -0.7% (inactive)
16 | O=[N+]([O-])c1ccccc1SSc1ccccc1[N+](=O)[O-] | -20.4% (inactive) | -15.6% (inactive) | -36.5% (inactive) | -1.85% (inactive) | -46.4% (inactive) | -18.6% (inactive)
17 | Ic1ccc([I+]c2ccc(I)cc2)cc1 | 94.4% (active) | 94.2% (active) | 97% (active) | 93.5% (active) | 94.3% (active) | 90.8% (active)
18 | COc1ccc(/C=C2\N=C(c3cc(OC)c(OC)c(OC)c3)OC2=O)cc1 | 20.2% (inactive) | 13.1% (inactive) | 18.6% (inactive) | 24.6% (inactive) | 22.1% (inactive) | 7.5% (inactive)
19 | O=S(=O)(Nc1c(Cl)c(Cl)c(NS(=O)(=O)c2ccccc2)c(Cl)c1Cl)c1ccccc1 | 46.2% (inactive) | 0.6% (inactive) | 13.4% (inactive) | -5.6% (inactive) | 4.55% (inactive) | 15.5% (inactive)

Row | Structure (SMILES) | growth inhibition [1] | growth inhibition [2] | growth inhibition [3] | growth inhibition [4] | growth inhibition [5] | growth inhibition [6]
20 | NC(=Nc1ccc(S(=O)(=O)Nc2cnccn2)cc1)/N=C(/N)Nc1ccc(Br)cc1 | 4.2% (inactive) | 3.9% (inactive) | 15.7% (inactive) | -4.65% (inactive) | -5.65% (inactive) | 27.1% (inactive)
21 | O=C(CCc1cc(O)ccc1O)OCCc1ccccc1 | 30.9% (inactive) | 71.2% (active) | 91.6% (active) | 85.3% (active) | 88.4% (active) | 91.5% (active)
22 | CC1=C(C)CC2C(=O)C=CC(=O)C2C1 (stereo not drawn) | 8.9% (inactive) | 1.4% (inactive) | -10.7% (inactive) | 4.65% (inactive) | 2.25% (inactive) | -6.9% (inactive)
23 | COc1ccc(C2OCC(c3ccccc3)O2)cc1 (stereo not drawn) | -13.4% (inactive) | -7.65% (inactive) | -18.5% (inactive) | -37% (inactive) | 3.15% (inactive) | -29.1% (inactive)
24 | COc1cc(/C=N/NC(=O)C(=O)N/N=C/c2cc(OC)c(OC)c(OC)c2)cc(OC)c1OC | -20.4% (inactive) | -34.1% (inactive) | -24.7% (inactive) | 3.9% (inactive) | -20% (inactive) | -21.1% (inactive)
25 | Cc1ccc2cccc(CCOC(=O)c3ccc([N+](=O)[O-])cc3)c2c1 | -13.5% (inactive) | -19.1% (inactive) | -15.3% (inactive) | -19.1% (inactive) | -8.35% (inactive) | 4.7% (inactive)
26 | CCOC(=O)c1ccccc1NC | -8.65% (inactive) | -7.4% (inactive) | -12.1% (inactive) | -4.9% (inactive) | -23.4% (inactive) | -26.1% (inactive)
27 | c1ccc(CN2CCC3(N4CCOCC4)C(C2)N=NN3c2ccccc2)cc1 (stereo not drawn) | -27.9% (inactive) | -9.6% (inactive) | 0.65% (inactive) | -1.05% (inactive) | -11.7% (inactive) | -14.2% (inactive)
28 | OC1COC(C2CCCO2)OC1 (stereo not drawn) | 10.4% (inactive) | -6.2% (inactive) | -2.35% (inactive) | 1.35% (inactive) | -13.7% (inactive) | 11.8% (inactive)
29 | O=[N+]([O-])c1ccc(N/N=C(/c2ccc3ccccc3c2)c2ccccc2F)c([N+](=O)[O-])c1 | -9% (inactive) | -4.6% (inactive) | -12.2% (inactive) | -12% (inactive) | -1.85% (inactive) | -13.6% (inactive)
30 | O=C1c2ccccc2OCC1/C=N/O (stereo not drawn) | 1.9% (inactive) | -24.1% (inactive) | -26.4% (inactive) | 32.2% (inactive) | -34.1% (inactive) | -10.8% (inactive)
31 | CC(=O)Nc1ccccc1C=O | -4.15% (inactive) | -7.95% (inactive) | 3.75% (inactive) | -15.3% (inactive) | -14.9% (inactive) | -5.55% (inactive)
32 | C#CCN(CCCC)CCCC | -14.2% (inactive) | -21.1% (inactive) | -5.55% (inactive) | -33.4% (inactive) | -39.9% (inactive) | -10.3% (inactive)
33 | CC(C)CC(NC(=O)OC(C)(C)C)C(=O)O (stereo not drawn) | -44.6% (inactive) | -51.7% (inactive) | -9.6% (inactive) | 14.6% (inactive) | -29.2% (inactive) | -16.9% (inactive)
34 | CCCCc1ccc2nc3cc4ccccc4cc3nc2c1 | 12.8% (inactive) | 51.1% (inactive) | 32.6% (inactive) | -16% (inactive) | 20.6% (inactive) | 7.6% (inactive)
35 | O=COCc1ccc2c(c1)OCO2 | 35.3% (inactive) | 36.9% (inactive) | 22.9% (inactive) | 15.2% (inactive) | 10.1% (inactive) | 27.8% (inactive)
36 | COc1ccc(C2=Nc3c(nc(SC)[nH]c3=O)NC(c3ccccc3)C2)cc1 (stereo not drawn) | 9.45% (inactive) | 9.3% (inactive) | 19.3% (inactive) | 6.15% (inactive) | 28.3% (inactive) | -3.15% (inactive)
37 | CC1(C)OC2OC(CNC(=O)c3ccccc3)C(O)C2O1 (stereo not drawn) | -9.05% (inactive) | -4.4% (inactive) | 3.05% (inactive) | -3.1% (inactive) | -10.3% (inactive) | -18.8% (inactive)
38 | CC(C)=CC1C[C@H](C2CC=C3C2(C)CCC2[C@@]3(C)C(=O)CC3[C@]2(C)C=CC(=O)[C@]3(C)CO)CO1 (stereo partly drawn) | 77.8% (active) | 78.9% (active) | 81.8% (active) | 78% (active) | 81.7% (active) | 86.2% (active)
